Source: PubChem BioAssay (Broad Institute)
The list is not random: actives were taken first. Their share in the collection is about 7.8%.
MITF inh = inhibitors of MITF; TRPM1 promoter luciferase, luminescence, 24 h; inhibition, % (concentration not given with the values); hit rate 0.28% among 37,000; in the data active = inhibition above about 85%; inconclusive = no clear call, values can overlap the other calls; inactive = below about 68%;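 note: human melanocyte line stably carrying TRPM1 promoter luciferase reporter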
NOMO-1 viab = STK33 inhibitor candidate reducing NOMO-1 cell viability; NOMO-1 AML viability, CellTiter-Glo luminescence, 72 h; inhibition, % (test concentration not listed); hit rate 7.5% among 37,000; AID 2330; in the data active = inhibition above about 80%; inconclusive = no clear call, values can overlap the other calls
Hedgehog inh = blocks Sonic Hedgehog signaling; Shh-LIGHT2 Gli-luciferase reporter, 30 h; inhibition, % (concentration not given with the values); hit rate 2.1% among 22,000; AID 2313;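 active = mean inhibition across valid replicates above about 65%, limit read from the data; inconclusive = mean under the limit, yet half or more replicates past it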;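 note: pathway switched on by Shh-conditioned medium diluted 1 in 25 in low serum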
Numbers without * were called inactive; ? = inconclusive; / = not tested or not shown; ! = repeats disagree.

SMILES	MITF inh	NOMO-1 viab	Hedgehog inh
Cc1noc(C)c1NC(=O)Nc1cccc2c1O[C@@H](CN(C)S(C)(=O)=O)[C@@H](C)CN([C@@H](C)CO)C2=O	34	102*	-18
Cc1cc(Cl)ccc1N(CC(=O)Nc1cc(Cl)cc(Cl)c1)S(C)(=O)=O	9	90*	/
Cc1ccc(S(=O)(=O)N(C)C[C@H]2Oc3c(NC(=O)Nc4ccc(C(F)(F)F)cc4)cccc3C(=O)N([C@H](C)CO)C[C@H]2C)cc1	4	85*	-19
O=C(O)COc1ccc(C(=O)Nc2ccc(F)cc2)cc1	-3	38	/
C[C@H](CO)N1C[C@H](C)[C@H](CN(C)Cc2ccc(-c3ccccc3)cc2)Oc2c(NC(=O)C3CCCCC3)cccc2C1=O	0	119*	0
OCCOCCN1CCN(C(c2ccccc2)c2ccc(Cl)cc2)CC1 (configuration not stated)	13	10	23
Cc1cc(C(=O)Sc2cccc(Br)c2)nn1C(C)(C)C	-9	34	?
C[C@@H]1CN([C@@H](C)CO)C(=O)c2cc(NC(=O)C3CCCCC3)ccc2O[C@@H]1CN(C)Cc1ccc(C(=O)Nc2ccccc2N)cc1	2	109*	/
COc1ccc(NC(=O)Nc2ccc3c(c2)CC(=O)N([C@@H](C)CO)C[C@H](C)[C@@H](CN(C)C(=O)Nc2c(C)noc2C)O3)cc1	2	21	-57
C[C@H](CO)N1C[C@H](C)[C@H](CN(C)S(=O)(=O)c2cccs2)Oc2ccc(NC(=O)Nc3ccc(C(F)(F)F)cc3)cc2C1=O	45	77	-1
C[C@H](CO)N1C[C@H](C)[C@@H](CN(C)Cc2ccc(Cl)c(Cl)c2)Oc2ccc(NC(=O)Nc3cccc4ccccc34)cc2C1=O	28	112*	/
O=C(NCc1cccnc1)c1ccc(Cl)c(S(=O)(=O)N2CCOCC2)c1	-17	13	/
CCCc1c(Cc2c(F)cccc2Cl)c(=O)oc2cc(O)ccc12	55	120*	55
CC(C)N(Cc1nc(-c2ccccc2Cl)no1)C(=O)c1ccccc1-c1ccccc1	13	36	/
Cc1ccc(S(=O)(=O)Nc2ccc3c(c2)C(=O)N([C@@H](C)CO)C[C@H](C)[C@@H](CN(C)Cc2ccc(C(F)(F)F)cc2)O3)cc1	3	?	/
O=c1oc(Cl)c(Cl)c2ccccc12	46	119*	79*
C[C@H]1CN([C@@H](C)CO)C(=O)c2cccc(NC(=O)Nc3ccccc3)c2O[C@@H]1CN(C)Cc1ccc2c(c1)OCO2	4	68	-17
COc1cc(S(=O)(=O)NC2CC(C)(C)NC(C)(C)C2)c(OC)cc1Cl	7	15	/
CC(OC1OC(CO)C(O)C(O)C1O)C1C(O)CC2C3CCC4=CC(=O)CCC4(C)C3CCC21C (configuration not stated)	/	/	-47
N#CC(C#N)=C(Nc1ccc(Br)cc1)SCc1ccc(F)cc1	73	112*	109*
C[C@H]1CN([C@@H](C)CO)C(=O)c2cccc(NC(=O)NC3CCCCC3)c2O[C@H]1CN(C)Cc1ccc(C(=O)O)cc1	-7	13	-6
C[C@H]1CN([C@@H](C)CO)C(=O)c2cccc(NC(=O)c3ccc(-c4nccs4)cc3)c2O[C@@H]1CN(C)S(=O)(=O)c1ccccc1	3	26	21
C[C@@H]1CCCCO[C@@H](CN(C)C(=O)Nc2ccc3c(c2)OCO3)[C@@H](C)CN([C@H](C)CO)C(=O)c2cc(NC(=O)C3CCCCC3)ccc2O1	4	21	/
C[C@H]1CC[C@@H]2[C@@H](C(=O)c3c(O)c([C@]4(O)CC[C@@H](O)[C@H]5O[C@H]54)cn(O)c3=O)[C@@H](C)C=C[C@H]2C1	67	120*	94*
C[C@H]1CN([C@@H](C)CO)C(=O)c2cccc(NC(=O)Nc3ccc(F)cc3)c2O[C@@H]1CN(C)Cc1ccc(-c2ccccc2)cc1	14	59	-16
SMILES	MITF inh	NOMO-1 viab	Hedgehog inh
C=C(C(=O)O)[C@@H]1CC[C@H](C)[C@@H]2CC(=O)C(C)=C2C1	-6	22	8
C[C@H]1CN([C@@H](C)CO)C(=O)Cc2cc(NC(=O)CCCCCC(=O)Nc3ccccc3N)ccc2O[C@@H]1CN(C)Cc1ccc(C(F)(F)F)cc1	15	106*	/
O=[N+]([O-])c1nn(-c2ccc(Cl)cc2)n(O)c1=NCc1ccccn1	22	112*	/
COc1ccc(C(NC(C)=O)c2c(O)ccc3ccccc23)cc1OC (configuration not stated)	7	-20	/
CO[C@@]12[C@H](COC(N)=O)C3=C(C(=O)C(C)=C(N)C3=O)N1C[C@@H]1N[C@@H]12	65	142*	34
CC(Oc1ccc(Cl)cc1Cl)C(=O)Nc1ccc(Cl)c(-c2nc3ncccc3o2)c1 (configuration not stated)	-3	5	/
C[C@@H]1CN([C@H](C)CO)C(=O)c2cccc(N(C)C)c2O[C@@H]1CN(C)Cc1ccc(-c2ccccc2)cc1	-7	25	-13
Cc1cccc(C)c1OCCCCNCCO	3	16	/
O=C1CC(C(=O)Nc2ccc3c(c2)OCCO3)n2ncnc2N1 (configuration not stated)	-9	-12	/
COc1ccc(S(=O)(=O)Nc2ccc3c(c2)C(=O)N([C@H](C)CO)C[C@H](C)[C@@H](CN(C)Cc2ccc(Cl)c(Cl)c2)O3)cc1	-7	51	-5
C[C@@H]1CN([C@@H](C)CO)C(=O)c2cc(NC(=O)Cc3cn(C)c4ccccc34)ccc2O[C@@H]1CN(C)Cc1ccc(Oc2ccccc2)cc1	38	114*	/
C[C@@H]1CCCCO[C@@H](CN(C)Cc2ccc(Cl)c(Cl)c2)[C@@H](C)CN([C@H](C)CO)C(=O)c2cc(NC(=O)Nc3cccc4ccccc34)ccc2O1	-6	45	26
C[C@H]1CN([C@@H](C)CO)C(=O)c2cc(NC(=O)Nc3ccc4c(c3)OCO4)ccc2O[C@@H]1CN(C)Cc1ccc(C(F)(F)F)cc1	7	11	4
COc1ccc(Cl)cc1N(CC(=O)Nc1ccc(C)c(C)c1)S(C)(=O)=O	-6	36	/
C[C@H](CO)N1C[C@H](C)[C@@H](CN(C)Cc2ccc(C(F)(F)F)cc2)Oc2c(NC(=O)c3ccc(-c4nccs4)cc3)cccc2C1=O	67	115*	?
C[C@H](CO)N1C[C@H](C)[C@@H](CN(C)CC2CCCCC2)Oc2c(NC(=O)Nc3ccc(C(F)(F)F)cc3)cccc2C1=O	27	121*	-73
CC(C)NC(=O)N(C)C[C@@H]1Oc2ccc(NC(=O)Nc3ccc(C(F)(F)F)cc3)cc2CC(=O)N([C@H](C)CO)C[C@@H]1C	-12	50	23
C[C@H]1CN([C@@H](C)CO)C(=O)c2cc(NS(=O)(=O)c3ccc(F)cc3)ccc2O[C@H]1CN(C)Cc1ccc(Oc2ccccc2)cc1	-8	11	/
COc1cc(NC(=O)COc2ccccc2Cl)ccc1NC(=O)c1cc2ccccc2o1	-31	104*	/
Cc1ccc(-c2nc3ccccc3s2)cc1NC(=O)COc1cccc(C)c1C	-55	89*	/
COC(=O)c1ccc(C(=O)OC)c(NC(=O)COc2ccc(I)cc2)c1	-7	18	/
COc1cccc(NC(=O)C(C)NS(=O)(=O)c2ccc(Br)cc2)c1 (configuration not stated)	14	-4	/
COc1ccc(C(C)C)cc1S(=O)(=O)Nc1ccccn1	-22	-15	/
Cc1noc(C)c1S(=O)(=O)Nc1ccc2c(c1)CC(=O)N([C@H](C)CO)C[C@@H](C)[C@H](CN(C)S(=O)(=O)c1ccccc1)O2	-9	9	-1
CC1(C)CC[C@@]2(C(=O)O)C(C1)C1=CCC3[C@@]4(C)CC[C@H](O[C@@H]5O[C@H](C(=O)O)[C@@H](O[C@@H]6OC[C@@H](O)[C@H](O)[C@H]6O)[C@H](O)[C@H]5O)C(C)(C)C4CC[C@@]3(C)[C@]1(C)C[C@H]2O (some centres not stated)	/	/	2
CC1CCc2c(sc3ncnc(NCCc4nc5ccccc5[nH]4)c23)C1 (configuration not stated)	-10	97*	/
